# Structures can show the parent of a compound that is named as a salt. ± gives the standard deviation of the averaged measurements.
# Legend:
# Conditions in all cases: concentration: 10 µM; 24 h
# HCC1569 [1] = assay: cell number relative to DMSO (% of DMSO); higher = more cells (less growth inhibition / toxicity)
# In short: (§1)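 H1.0 nuclear intensity or cell number is expressed as percent of the plate control, with the median of replicates taken. HCC1569 and TDF cells were treated with compounds at 10 µM for 24 h at 37 °C, in triplicate, then fixed and immunostained for H1.0 with DAPI as a nuclear stain. HCC1569 values were smoothed to correct for positional effects.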
# TDF [2] = assay: as above
# In short: as §1
# TDF [3] = assay: H1.0 immunofluorescence intensity relative to DMSO (% of DMSO); higher = stronger H1.0 induction, active = 120 or more
# In short: as §1
# HCC1569 [4] = assay: H1.0 immunofluorescence intensity relative to DMSO (% of DMSO); higher = stronger H1.0 induction, active = 140 or more
# In short: as §1
# 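For H1.0 immunofluorescence intensity relative to DMSO in this document: TDF is a line of transformed human dermal fibroblasts of mesenchymal origin.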
# 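For cell number relative to DMSO in this document: TDF denotes transformed human dermal fibroblasts of mesenchymal origin.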
Structure (SMILES),cell number (HCC1569 [1]),cell number (TDF [2]),H1.0 immunofluorescence intensity (TDF [3]),H1.0 immunofluorescence intensity (HCC1569 [4])
COc1cc(C(O)CN)ccc1O.Cl (racemic),102,111,92.5 (inactive),94.7 (inactive)
CCC(CO)NC(=O)C1C=C2c3cccc4c3c(cn4C)CC2N(C)C1.O=C(O)C=CC(=O)O (centres undefined) [Methysergide maleate],101 ± 2.7,97.1 ± 7,100 (inactive),97 (inactive)
CC1(C(=O)O)CCCC2(C)c3cc(O)ccc3CCC12 (centres undefined) [Podocarpic acid],100,102,101 (inactive),85.3 (inactive)
O=C1CSC(c2ccccc2Cl)c2cc(Cl)ccc2N1 (centres undefined),103,105,95.3 (inactive),115 (inactive)
Br.COC1CC=C2CCN3CCC4=C(CC(=O)OC4)C23C1 (stereo not drawn) [Dihydro-beta-erythroidine hydrobromide],104,98.2,91.6 (inactive),93.8 (inactive)
COc1ccc2c(c[n+](C)c3c4cc5c(cc4ccc23)OCO5)c1OC.[Cl-] [Chelerythrine Chloride],90.9,98.2,94 (inactive),123 (inactive)
N#CC(C#N)=Cc1cc(O)c(O)c(O)c1 [Tyrphostin 25],91.1,89.8,102 (inactive),113 (inactive)
"O=C(O)C=CC(=O)O.O=[N+]([O-])c1ccc2nc(N3CCNCC3)ccc2c1 [Quipazine, 6-nitro-, maleate]",96.6,95.5,95.2 (inactive),107 (inactive)
Cl.Cl.Oc1ccc2c3c1OC1c4[nH]c5c(c4CC4(O)C(C2)N(CC2CC2)CCC314)CC1(O)C2Cc3ccc(O)c4c3C1(CCN2CC1CC1)C5O4 (centres undefined) [nor-Binaltorphimine dihydrochloride],106,114,94.9 (inactive),89.7 (inactive)
c1cncc(C2CCCCN2)c1 (racemic),102,110,96 (inactive),84.1 (inactive)
COC1=CC(=O)OC(CCc2ccc3c(c2)OCO3)C1 (centres undefined) [Dihydromethysticin],96.6,105,90.4 (inactive),83.9 (inactive)
CC(C)Oc1cccnc1N(C)C1CCN(Cc2ccccc2)CC1.O=C(O)C=CC(=O)O,103,106,99 (inactive),112 (inactive)
Cl.NCC#Cc1ccccc1 [3-Phenylpropargylamine hydrochloride],104,110,80.3 (inactive),102 (inactive)
CC1=CC2c3cccc4[nH]cc(c34)CC2N(C)C1 (centres undefined) [Agroclavine],100,103,95.3 (inactive),98.1 (inactive)
CC(=O)OCC12CCC(C)=CC1OC1C(O)C(OC(C)=O)C2(C)C12CO2 (centres undefined) [Diacetoxyscirpenol],56.8,13.6,128 (active),95.6 (inactive)
CN1CCC23CCCCC2C1Cc1ccc(O)cc13.O=C(O)C(O)C(O)C(=O)O [Dextrorphan D-tartrate],103,105,93.1 (inactive),89.2 (inactive)
CC1(C)CCCC(C)(C)N1[O],99.1,96.8,100 (inactive),99.1 (inactive)
CCC1(C2=NCCN2)Cc2ccccc2O1.Cl (centres undefined) [Efaroxan hydrochloride],103,105,93.1 (inactive),94 (inactive)
CNCC(O)c1ccc(O)cc1 (racemic),108,111,91 (inactive),103 (inactive)
Cl.FC(F)(F)c1cccc(C2=CCN(CCc3ccc4ccccc4c3)CC2)c1,109,96.7,96.3 (inactive),100 (inactive)
CCN1CC2(OC(=O)c3ccccc3NC(C)=O)CCC(OC)C34C1C(CC23)C1(O)CC(OC)C2CC4C1(O)C2OC (centres undefined) [Lappaconitine],107,103,100 (inactive),94.3 (inactive)
NC(=O)CN1CCCC1=O [Piracetam],99.5,99.2,92 (inactive),103 (inactive)
C=C1C2CC3(C1O)C1CC4C5(C)CCC(O)C4(C1N(CC)C5)C3CC2=O (centres undefined) [Songorine],101,108,90 (inactive),91.7 (inactive)
CC(O)(CS(=O)(=O)c1ccc(F)cc1)C(=O)Nc1ccc(C#N)c(C(F)(F)F)c1 (centres undefined) [Bicalutamide],99.1,104,94.6 (inactive),98.8 (inactive)
CC(C)Oc1cccnc1N(C)C1CCN(Cc2ccc(I)cc2)CC1 [RBI-257 maleate],100,98.1,94.8 (inactive),102 (inactive)
N#CC(C#N)=Cc1ccc([N+](=O)[O-])c(O)c1 [Tyrphostin AG 126],99.1,111,102 (inactive),103 (inactive)

Structure (SMILES),cell number (HCC1569 [1]),cell number (TDF [2]),H1.0 immunofluorescence intensity (TDF [3]),H1.0 immunofluorescence intensity (HCC1569 [4])
NC(=NCCCC(N)C(=O)O)N[N+](=O)[O-] [NG-Nitro-L-arginine],104,96.7,89.6 (inactive),90 (inactive)
CC(N)Cc1c[nH]c2ccc(OCc3cccs3)cc12.Cl (centres undefined),102,115,87.9 (inactive),92.8 (inactive)
O=C(O)CC[N+](=O)[O-] [3-Nitropropionic acid],103,109,89.6 (inactive),84.9 (inactive)
CC1CCC2C(C)C3CCC4(O)C(CC5C4CC(=O)C4CC(=O)CCC45C)C3CN2C1 (centres undefined) [Sevedindione],99.8,110,91.7 (inactive),85 (inactive)
CC(=CC=CC(C)C(=O)O)C1CNC(C(=O)O)C1CC(=O)O (centres undefined) [Domoic acid],101,109,93.6 (inactive),86.3 (inactive)
CCN1CC2(C)CCC(O)C34C5CC6C(OC)CC(O)(C(CC23)C14)C5C6O (centres undefined) [Karakoline],103.2 ± 0.75,99.5 ± 1.5,96.4 (inactive),99.8 (inactive)
O=C(O)c1cc[c]([Hg][Cl])cc1 [4-Chloromercuribenzoic acid],102,111,91.8 (inactive),92.6 (inactive)
Cl.c1ccc2c(N3CCNCC3)cccc2c1 [1-(1-Naphthyl)piperazine hydrochloride],99.6,94.3,105 (inactive),106 (inactive)
Br.COC(=O)C1=CCCN(C)C1,102,112,89.8 (inactive),82.8 (inactive)
"CCCCCC=CCC=CCC=CCC=CCCCC(=O)NCCO [Anandamide (20:4, n-6)]",103,94.1,99.2 (inactive),96.7 (inactive)
NC(=NN=Cc1ccc(-c2cccc([N+](=O)[O-])c2)o1)N[N+](=O)[O-] [ERK Inhibitor III],102,101,95.3 (inactive),102 (inactive)
"CCCN1CCCC2Cc3[nH]ncc3CC21.Cl (single isomer, unassigned; (-)) [(-)-Quinpirole hydrochloride]",99.3,101,87.5 (inactive),100 (inactive)
CCNC(=O)C[C@@H]1N=C(c2ccc(Cl)cc2)c2cc(OC)ccc2-n2c(C)nnc21,86.4,71.9,141 (active),198 (active)
CCCn1c(=O)c2[nH]c(C3CCCC3)nc2n(CCCOC(=O)c2ccc(S(=O)(=O)F)cc2)c1=O,99.7,110,90.1 (inactive),77.2 (inactive)
COC1C(O)C(C)OC(OC2CCC3(C=O)C(CCC4C3CCC3(C)C(C5=CC(=O)OC5)CCC43O)C2)C1O (centres undefined) [Peruvoside],52.3,44,107 (inactive),106 (inactive)
Br.C#CCOC(=O)C1=CCCN(C)C1 [Arecaidine propargyl ester hydrobromide],100,98.1,93.1 (inactive),92.2 (inactive)
COc1ccc2c(c1)[nH]c1c(C)nccc12 [Harmine],87.2 ± 2.5,94.9 ± 3.2,99.7 (inactive),106 (inactive)
CCC1CN2CCc3cc(OC)c(OC)cc3C2CC1CC1NCCc2cc(OC)c(OC)cc21.Cl.Cl (centres undefined),60,27,120 (inactive),100 (inactive)
Cl.Oc1ccc2c3c1OC1c4[nH]c5ccccc5c4CC4(O)C(C2)N(CC2CC2)CCC314 (centres undefined) [Naltrindole.HCl],103,99.3,93.2 (inactive),107 (inactive)
CC(=O)OC1CC2CCC3C(CCC4(C)C3CC([N+]3(C)CCCCC3)C4OC(C)=O)C2(C)CC1[N+]1(C)CCCCC1.[Br-].[Br-] (centres undefined) [Pancuronium.2Br],100,92,93.9 (inactive),102 (inactive)
Cc1o[nH]c(=O)c1CC(N)C(=O)O (racemic),103,101,96.3 (inactive),87.9 (inactive)
O=C([O-])Cc1ccccc1.[Na+] [Sodium Phenylacetate],96.8,103,96.8 (inactive),100 (inactive)
O=S1(=O)N(CCN2CC=C(c3c[nH]c4cc(F)ccc34)CC2)c2cccc3c2N1CCC3,101,107,95.4 (inactive),102 (inactive)
CC(C)C1CNC(C(=O)O)C1CC(=O)O (centres undefined) [Dihydrokainic acid],102,116,89.2 (inactive),88.7 (inactive)
CCC(CO)NC(=O)C1C=C2c3cccc4[nH]cc(c34)CC2N(C)C1.O=C(O)C=CC(=O)O (centres undefined) [Methylergonovine maleate],101 ± 2.1,100 ± 2.5,97.4 (inactive),92.3 (inactive)
